Results taken from PubChem BioAssay (Tox21).
Values joined by “and” are separate entries in the source; they are usually repeats but may differ in a detail not shown here. Equal values may be shown once. Results filed as inconclusive are left out. More than one record can exist for a structure, and the calls need not agree. Active and inactive are the calls of the source. Calls follow the shape of the dose curve; as a rule, active = well fitted curve in the direction sought with a large enough effect in the repeat runs; inconclusive = weak or mixed curves; inactive = no such curve, though single readings can be large; an effect the other way counts as inactive or inconclusive.

How the values were obtained:
[1] = Human pregnane X receptor (PXR) small molecule agonists, qHTS cell viability counter screen (AID 1346977); also: nearly all actives have a fitted effect of over 50% in size; also: potency is read from the fitted curve at half-maximal effect
Outline: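 Viability counter screen: CellTiter-Fluor signal in PXR-Luc HepG2 cells, 24hr compound exposure, 37C, 5% CO2.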

[2] = Caspase-3/7 induction in HepG2 cells by small molecules, qHTS assay (AID 1346978); also: nearly all actives have a fitted effect of over 15% in size; also: potency is read from the fitted curve at half-maximal effect
Outline: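 Wild-type HepG2 cells (2,000/well) were settled 5 h at 37 C, 5% CO2, then exposed to compounds in DMSO for 17 h. Caspase-3/7 activity was read by luminescence 30 min after adding Caspase-Glo 3/7 reagent at room temperature.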

[3] = Caspase-3/7 induction in CHO-K1 cells by small molecules, qHTS assay (AID 1346980); also: nearly all actives have a fitted effect of over 15% in size; also: potency is read from the fitted curve at half-maximal effect
Outline: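 Wild-type cells were seeded at 1,500 per well and settled 5 hr at 37 C, 5% CO2, then exposed to DMSO-dissolved compounds for 17 hr. Caspase-Glo 3/7 reagent was added, and luminescence was read after 30min at room temperature.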

[4] = Caspase-3/7 induction in HepG2 cells by small molecules, qHTS cell viability counter screen (AID 1346981); also: nearly all actives have a fitted effect of over 30% in size; also: potency is read from the fitted curve at half-maximal effect
Outline: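 After a 5-hr attachment period at 37 C and 5% CO2, wild-type HepG2 cells received compounds in DMSO. Sixteen hours later CellTiter-Fluor was dispensed and the fluorescent signal quantified after a further hour.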

[5] = target: Nuclear receptor subfamily 1 group I member 2 (Homo sapiens) (UniProt O75469); assay: Human pregnane X receptor (PXR) small molecule agonists, qHTS assay (AID 1346982); also: nearly all actives have a fitted effect of over 35% in size; also: potency is read from the fitted curve at half-maximal effect
Outline: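 Tox21 qHTS; PXR-Luc HepG2; compounds pinned from DMSO; 24 hr, 37 C; ONE-Glo luciferase detection, 30 min room temperature.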

[6] = target: Cytochrome P450 2D6 (Homo sapiens) (UniProt P10635); assay: Cytochrome P450 Family 2 Subfamily D Member 6 (CYP2D6) small molecule antagonists: luciferase reporter qHTS assay (AID 1671196); also: nearly all actives have a fitted effect of over 50% in size; also: potency is read from the fitted curve at half-maximal effect
Sequence of Cytochrome P450 2D6 (Homo sapiens) (P10635 whole entry, looked up): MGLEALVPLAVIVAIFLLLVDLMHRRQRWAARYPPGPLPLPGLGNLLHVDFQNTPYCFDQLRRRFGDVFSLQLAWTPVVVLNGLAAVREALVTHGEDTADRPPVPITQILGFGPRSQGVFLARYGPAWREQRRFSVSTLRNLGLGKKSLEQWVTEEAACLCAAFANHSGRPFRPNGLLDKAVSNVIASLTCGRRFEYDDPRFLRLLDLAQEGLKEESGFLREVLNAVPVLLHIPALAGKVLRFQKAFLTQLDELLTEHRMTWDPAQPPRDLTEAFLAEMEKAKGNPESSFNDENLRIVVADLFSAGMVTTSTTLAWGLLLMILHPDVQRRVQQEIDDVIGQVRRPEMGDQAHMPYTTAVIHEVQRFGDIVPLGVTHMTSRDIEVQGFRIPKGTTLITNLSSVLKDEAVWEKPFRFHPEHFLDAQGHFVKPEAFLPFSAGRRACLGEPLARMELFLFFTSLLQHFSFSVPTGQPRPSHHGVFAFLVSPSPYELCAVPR
Outline: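 Room-temperature luminescent CYP2D6 activity assay: compound preincubated 10 min with enzyme–substrate mix, NADPH-initiated reaction 1 h, detection reagent 20 min before reading.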

[7] = Caspase-3/7 induction in CHO-K1 cells by small molecules, qHTS cell viability counter screen (AID 1346979); also: nearly all actives have a fitted effect of over 35% in size; also: potency is read from the fitted curve at half-maximal effect
Outline: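 Viability readout by fluorescence (CellTiter-Fluor) on wild-type CHO-K1 cells exposed for 16hr at 37C and 5% CO2 to compounds delivered in DMSO; reagent incubated 1hr before reading.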

[8] = target: Nuclear receptor subfamily 1 group I member 2 (Homo sapiens) (UniProt O75469); assay: CYP3A4 induction through human pregnane X receptor (PXR) by small molecules, qHTS assay (AID 1346984); also: nearly all actives have a fitted effect of over 40% in size; also: potency is read from the fitted curve at half-maximal effect
Outline: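 Cells (DPX-2; HepG2 with PXR element plus CYP3A4-promoter luciferase) settled 5hr, then were treated 24hr at 37C. A 3hr, 3uM-final Luciferin-IPA step preceded luminescence measurement with One-Glo.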

[9] = target: Nuclear receptor subfamily 1 group I member 2 (Homo sapiens) (UniProt O75469); assay: Human pregnane X receptor (PXR) activation by small molecules, qHTS assay (AID 1346985); also: nearly all actives have a fitted effect of over 40% in size; also: potency is read from the fitted curve at half-maximal effect
Outline: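 DPX-2 cells (HepG2 co-transfected with a PXR response element and a CYP3A4-promoter luciferase construct) were seeded at 2,000 per well, rested 5 hr at 37C, then exposed to DMSO-dissolved compounds for 24 hr. Activation was read as luciferase luminescence.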

[10] = target: Nuclear receptor subfamily 1 group I member 2 (Rattus norvegicus) (UniProt Q9R1A7); assay: Rat pregnane X receptor (rPXR) activation by small molecules, qHTS assay (AID 1346983); details: rPXR luciferase reporter cells, One-Glo luminescence, 24 h; max activation: stronger effect = higher value; also: nearly all actives have a fitted effect of over 20% in size
Sequence of Nuclear receptor subfamily 1 group I member 2 (Rattus norvegicus) (Q9R1A7 whole entry, looked up): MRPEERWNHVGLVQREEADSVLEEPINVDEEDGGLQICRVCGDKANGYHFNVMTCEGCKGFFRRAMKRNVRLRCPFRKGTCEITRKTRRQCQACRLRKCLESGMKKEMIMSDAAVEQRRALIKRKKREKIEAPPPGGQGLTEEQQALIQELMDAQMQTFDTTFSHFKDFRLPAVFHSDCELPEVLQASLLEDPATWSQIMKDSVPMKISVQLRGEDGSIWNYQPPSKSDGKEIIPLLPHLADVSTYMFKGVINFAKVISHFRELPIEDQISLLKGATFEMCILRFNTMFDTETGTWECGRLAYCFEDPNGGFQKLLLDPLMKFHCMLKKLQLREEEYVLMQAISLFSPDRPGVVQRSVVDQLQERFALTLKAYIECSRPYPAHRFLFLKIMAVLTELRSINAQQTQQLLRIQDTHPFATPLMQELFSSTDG
Outline: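 Cell-based rPXR luciferase reporter assay, 2,000 cells per well, rested 5hr at 37 C before compound addition in DMSO, then 24 hr at 37 C. One-Glo reagent was added and luminescence read after 30 min at room temperature.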
% is scaled to controls: 0 for no effect and ±100 for the full control effect.

Cc1cccc(N(C)C(=S)Oc2ccc3c(c2)C2CCC3C2)c1 (configuration not stated)
active: Potency [5] 11.9 µM
inactive: Potency [1] | Potency [2] | Potency [3] | Potency [4]

O=C(NO)C1(NS(=O)(=O)c2ccc(Oc3ccc(F)cc3)cc2)CCOCC1
inactive: Potency [1] | Potency [2] | Potency [3] | Potency [4] | Potency [5] | Potency [6]

Fc1ccc([C@@H]2CCNC[C@H]2COc2ccc3c(c2)OCO3)cc1
active: Potency [1] 29.8 µM
inactive: Potency [2] | Potency [3] | Potency [5]

O=C1c2c(O)ccc(Nc3ccc(CCO)cc3)c2C(=O)c2c([N+](=O)[O-])ccc(O)c21
active: Potency [1] 43.3 µM | Potency [7] 54.5 µM | Potency [4] 54.5 µM
inactive: Potency [3]

O=C(O)c1ccc(Cl)c(Cl)c1
inactive: Potency [1] | Potency [2] | Potency [3] | Potency [4] | Potency [5] | Potency [6]

Cc1cccc(S(=O)(=O)O)c1C
inactive: Potency [1] | Potency [2] | Potency [3] | Potency [4] | Potency [5] | Potency [6]

Clc1ccc(C(Cn2ccnc2)OCc2ccc(Sc3ccccc3)cc2)c(Cl)c1 (configuration not stated)
inactive: Potency [1] | Potency [2] | Potency [3] | Potency [4]
active: Potency [5] 26.6 µM | Potency [6] 0.389 µM

CCCCCCC[N+](CC)(CC)CCCCc1ccc(Cl)cc1
inactive: Potency [1] | Potency [2] | Potency [3] | Potency [5] | Potency [8] | Potency [9]
active: Potency [6] 0.219 µM

Cc1cccc2c1cc1ccc3cccc4ccc2c1c34
inactive: Potency [1] | Potency [2] | Potency [3] | Potency [5] | Potency [6]

CC(C)=CCOc1ccc(/C=C/C(=O)c2ccc(OCC=C(C)C)cc2OCC(=O)O)cc1
inactive: Potency [1] | Potency [2] | Potency [3] | Potency [4] | Potency [5]

CC(=O)S[C@@H]1CC2=CC(=O)CC[C@]2(C)[C@H]2CC[C@@]3(C)[C@@H](CC[C@@]34CCC(=O)O4)[C@H]12
inactive: Potency [1] | Potency [2] | Potency [3]

CC(=O)N1CCN(c2ccc(OC[C@H]3CO[C@](Cn4ccnc4)(c4ccc(Cl)cc4Cl)O3)cc2)CC1
inactive: Potency [3] | Potency [5] | Potency [8] | Potency [9]
active: Potency [1] 27.3 µM | Potency [7] 27.3 µM | Potency [4] 61.1 µM

O=C(c1ccc(O)cc1O)c1ccc(O)cc1O
inactive: Potency [1] | Potency [2] | Potency [3] | Potency [4]
active: Potency [5] 61.2 µM and 43.3 µM | Potency [6] 7.98 µM and 11.2 µM

OCCCCCCCCCCCCBr
inactive: Potency [1] | Potency [2] | Potency [3] | Potency [4] | Potency [5] | Potency [6]

CN(C)c1ccc(SC#N)cc1
active: Potency [5] 9.69 µM | Potency [6] 31.7 µM
inactive: Potency [1] | Potency [2] | Potency [3] | Potency [4]

CN(C)[C@@H]1C(=O)C(C(N)=O)=C(O)[C@@]2(O)C(=O)C3=C(O)c4c(O)cccc4C[C@H]3C[C@@H]12
inactive: Potency [1] | Potency [2] | Potency [4] | Potency [5] | Potency [6]

NC(=O)C1(N2CCCCC2)CCN(CCCN2c3ccccc3CCc3ccc(Cl)cc32)CC1
active: Potency [1] 13.3 µM | Potency [2] 33.5 µM | Potency [7] 26.6 µM | Potency [5] 1.33 µM | Potency [6] 7.76 µM

CCOC(=O)/C=C(C)/C=C/C=C(C)/C=C/c1c(C)cc(OC)c(C)c1C
inactive: Potency [1] | Potency [2] | Potency [4] | Potency [8] | Potency [9]

COc1ccc(-c2ccc3cc(C(=O)O)ccc3c2)cc1C12CC3CC(CC(C3)C1)C2
inactive: Potency [1] | Potency [2] | Potency [3] | Potency [4] | Potency [5] | Potency [8] | Potency [9]

CC(C)(C)NC(=O)[C@@H]1C[C@@H]2CCCC[C@@H]2CN1C[C@@H](O)[C@H](Cc1ccccc1)NC(=O)[C@H](CC(N)=O)NC(=O)c1ccc2ccccc2n1
inactive: Potency [8]
active: Potency [1] 19.6 µM | Potency [7] 19.6 µM | Potency [3] 61.9 µM | Potency [4] 27.7 µM | Potency [5] 24.7 µM

COc1cc(/C=C/C(=O)O[C@H]2CC[C@]34C[C@]35CC[C@]3(C)[C@@H]([C@H](C)CCC=C(C)C)CC[C@@]3(C)[C@@H]5CC[C@H]4C2(C)C)ccc1O
inactive: Potency [1] | Potency [7] | Potency [3] | Potency [4] | Potency [5] | Potency [8] | Potency [9] | Potency [6]

CC(C)C(C)(C)C(C)(C)C(C)(C)S
inactive: Potency [1] | Potency [2] | Potency [3]
active: Potency [5] 27.3 µM | Potency [6] 39.9 µM

Clc1ccccc1C(c1ccccc1)(c1ccccc1)n1ccnc1
active: Potency [1] 17.2 µM | Potency [7] 8.63 µM and 7.5 µM | Potency [4] 48.6 µM | Potency [5] 770 nM and 11.9 µM | Potency [9] 3.98 µM | Potency [6] 39.9 µM
inactive: Potency [3] | Potency [8]

Cc1cc(C2CCCCC2)n(O)c(=O)c1
inactive: Potency [3] | Potency [4] | Potency [5] | Potency [8] | Potency [9] | Potency [6]
active: Potency [1] 26.6 µM | Potency [7] 23.7 µM

O=c1[nH]cnc2nc[nH]c12
inactive: Potency [1] | Potency [2] | Potency [3] | Potency [4] | Potency [5] | Potency [8] | Potency [9] | Potency [6]

CC(C)CCCCCCCCCCCCCCC(=O)O
inactive: Potency [1] | Potency [7] | Potency [3] | Potency [4] | Potency [5] | Potency [6]

Cc1cc(O)c(Cl)c(C)c1Cl
inactive: Potency [1] | Potency [7] | Potency [3] | Potency [4] | Potency [5] | Potency [6]

CCCN(CCC)C(=O)C(CCC(=O)OCCCN1CCN(CCOC(=O)Cc2c(C)n(C(=O)c3ccc(Cl)cc3)c3ccc(OC)cc23)CC1)NC(=O)c1ccccc1 (configuration not stated)
active: Potency [1] 18.8 µM | Potency [7] 26.6 µM | Potency [4] 26.6 µM | Potency [5] 10.6 µM | Potency [6] 27.5 µM
inactive: Potency [3]

C=CC(=O)OCCn1c(=O)n(CCOC(=O)C=C)c(=O)n(CCOC(=O)C=C)c1=O
inactive: Potency [6]
active: Potency [1] 27.3 µM | Potency [7] 4.33 µM | Potency [3] 2.43 µM | Potency [4] 27.3 µM | Potency [5] 8.63 µM

CCc1cc(Cc2cc(CC)cc(C(C)(C)C)c2O)c(O)c(C(C)(C)C)c1
inactive: Potency [6]
active: Potency [1] 30.6 µM | Potency [7] 38.6 µM | Potency [3] 54.5 µM | Potency [4] 54.5 µM | Potency [5] 0.686 µM

Nc1ccc(N)c2ccccc12
inactive: Potency [3]
active: Potency [1] 24.3 µM | Potency [7] 30.6 µM | Potency [5] 8.63 µM | Potency [6] 3.99 µM

Oc1ccc(C2(c3ccc(O)cc3)CC3CC2C2CCCC32)cc1 (configuration not stated)
inactive: Potency [3] | Potency [6]
active: Potency [1] 58.7 µM | Potency [7] 46.6 µM | Potency [4] 52.3 µM

CCCCCCCC[P+](CCCCCCCC)(CCCCCCCC)CCCCCCCC
inactive: Potency [3]
active: Potency [1] 2.42 µM | Potency [7] 5.42 µM | Potency [4] 13.6 µM | Potency [5] 2.42 µM | Potency [6] 0.141 µM

C[C@H](CCC(=O)O)[C@H]1CC[C@H]2[C@@H]3CC[C@@H]4C[C@H](O)CC[C@]4(C)[C@H]3CC[C@]12C
inactive: Potency [1]
inactive and 35.6 µM (active): Potency [6]
active: Potency [7] 48.4 µM | Potency [3] 48.4 µM and 61.1 µM | Potency [4] 60.9 µM | Potency [5] 54.5 µM

OCCN1CCN(CC/C=C2/c3ccccc3Sc3ccc(C(F)(F)F)cc32)CC1
inactive: Potency [5] | max activation [10] -7.9%
active: Potency [1] 29.8 µM | Potency [7] 29.8 µM | Potency [4] 33.5 µM | Potency [6] 6.92 µM

Cc1ccc(O)c2ncccc12
inactive: Potency [3] | Potency [4] | Potency [8] | Potency [9] | Potency [6]
active: Potency [1] 5.96 µM | Potency [7] 5.31 µM | Potency [5] 3.35 µM

CNCc1cc(F)ccc1Oc1ccc(Cl)c(Cl)c1
active: Potency [1] 61.1 µM | Potency [7] 61.1 µM | Potency [6] 1.78 µM
inactive: Potency [3] | Potency [5]

CCCCCCCCCCCCCCCCCC[N+](C)(C)Cc1ccccc1
inactive: Potency [3]
active: Potency [1] 11 µM | Potency [7] 4.9 µM | Potency [4] 55 µM | Potency [5] 1.55 µM | Potency [6] 0.18 µM

CC1=C(C(=O)OC(C)C)C(c2cccc([N+](=O)[O-])c2)C(C(=O)OC2CN(C(c3ccccc3)c3ccccc3)C2)=C(N)N1 (configuration not stated)
active: Potency [1] 16.8 µM | Potency [7] 21.1 µM | Potency [4] 33.5 µM | Potency [5] 9.44 µM | Potency [9] 7.08 µM
inactive: max activation [10] -6.42% | Potency [8]

O=C(Nc1cccc([N+](=O)[O-])c1)c1cc2ccccc2cc1O
active: Potency [1] 3.86 µM | Potency [7] 4.33 µM | Potency [4] 6.11 µM | Potency [5] 6.11 µM | Potency [6] 25.2 µM

CC(=O)OCC(C)OC(C)=O (configuration not stated)
inactive: Potency [1] | Potency [7] | Potency [4] | Potency [5] | Potency [6]

CC(C)(C)c1ccc(C(=O)CCCN2CCC(OC(c3ccccc3)c3ccccc3)CC2)cc1
active: Potency [1] 21.1 µM | Potency [7] 18.8 µM | Potency [4] 29.8 µM

Cc1cc(O)c2ccccc2c1O
active: Potency [1] 16.8 µM | Potency [7] 10.6 µM | Potency [4] 33.5 µM | Potency [8] 1.58 µM | Potency [6] 17.4 µM
inactive: Potency [5] | max activation [10] 10% | Potency [9]
